Assay results taken from PubChem BioAssay.
“And” between values parts separate entries of the source, which are not always exact repeats. Identical values can stand only once. Results filed as inconclusive are left out. The source made the active and inactive calls.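 Rule for the calls, unless noted: active = thallium flux through the channel raised or lowered by more than 3 SD from vehicle-only wells, actives on both sides; inactive = the rest.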

Key:
[1] = target: ATP-dependent translocase ABCB1 (Homo sapiens) (UniProt P08183); assay: P-glycoprotein substrate transport blockade – cell-based (AID 377; in the data active = fluorescence slope change above about 50%); settings: MDR1-expressing cells, fluorescent substrate accumulation slope; stronger effect = higher value; concentration not given here
ATP-dependent translocase ABCB1 (Homo sapiens), sequence (P08183 whole entry, looked up): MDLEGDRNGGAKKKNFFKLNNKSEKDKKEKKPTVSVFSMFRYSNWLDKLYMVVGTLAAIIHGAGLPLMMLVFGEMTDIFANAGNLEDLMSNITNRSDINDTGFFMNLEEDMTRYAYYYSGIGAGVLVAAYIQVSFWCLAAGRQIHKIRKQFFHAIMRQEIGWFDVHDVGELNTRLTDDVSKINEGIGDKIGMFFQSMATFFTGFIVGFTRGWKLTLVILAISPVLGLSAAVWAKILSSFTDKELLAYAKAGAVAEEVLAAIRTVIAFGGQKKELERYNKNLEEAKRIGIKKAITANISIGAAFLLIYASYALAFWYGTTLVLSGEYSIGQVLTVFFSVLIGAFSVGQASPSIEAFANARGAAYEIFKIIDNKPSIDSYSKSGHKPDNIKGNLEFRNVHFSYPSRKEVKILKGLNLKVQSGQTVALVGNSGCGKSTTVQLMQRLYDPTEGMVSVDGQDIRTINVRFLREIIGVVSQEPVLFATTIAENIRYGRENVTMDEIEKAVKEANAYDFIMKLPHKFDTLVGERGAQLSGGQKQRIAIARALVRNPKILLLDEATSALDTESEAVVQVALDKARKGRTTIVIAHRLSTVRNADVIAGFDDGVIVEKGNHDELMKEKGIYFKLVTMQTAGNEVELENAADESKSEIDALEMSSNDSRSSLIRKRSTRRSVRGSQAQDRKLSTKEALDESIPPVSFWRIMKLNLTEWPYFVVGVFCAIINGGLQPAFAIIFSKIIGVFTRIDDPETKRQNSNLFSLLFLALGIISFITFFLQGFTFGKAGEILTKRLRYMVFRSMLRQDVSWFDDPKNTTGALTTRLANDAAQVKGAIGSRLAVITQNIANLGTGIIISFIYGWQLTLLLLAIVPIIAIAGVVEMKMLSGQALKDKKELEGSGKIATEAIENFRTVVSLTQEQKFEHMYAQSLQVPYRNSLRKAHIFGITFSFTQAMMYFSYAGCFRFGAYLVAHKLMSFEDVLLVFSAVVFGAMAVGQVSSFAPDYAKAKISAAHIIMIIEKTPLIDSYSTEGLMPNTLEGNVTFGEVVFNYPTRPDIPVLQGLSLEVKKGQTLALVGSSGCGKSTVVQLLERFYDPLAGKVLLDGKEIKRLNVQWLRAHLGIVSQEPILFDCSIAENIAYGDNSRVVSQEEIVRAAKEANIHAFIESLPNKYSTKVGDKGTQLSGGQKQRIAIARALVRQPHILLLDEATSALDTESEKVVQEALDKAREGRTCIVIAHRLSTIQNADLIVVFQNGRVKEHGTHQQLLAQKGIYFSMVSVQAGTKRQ

[2] = growth inhibition, single agents and combos, LFS_MB_1R, cell-based, cisplatin or BGB combos, synergistic combos for chromothripsis tumors (AID 1671452; in the data active = inhibition above about 80%;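 note: cells exposed for 96 hours before readout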); settings: LFS_MB_1R medulloblastoma cells, stronger effect = higher value
[3] = RCMB18 cell growth, single agent and combined, cisplatin and BGB IC40 combos (AID 1671462; in the data active = inhibition above about 80%;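 note: cells exposed to compound for four days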); settings: RCMB18 medulloblastoma cells, stronger effect = higher value
[4] = CRL1545 cell growth, single agent and combined, cisplatin and BGB IC20 combos (AID 1671464; in the data active = inhibition above about 80%;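 note: cells exposed to compound for 96 hours before readout; 0% = vehicle DMSO and 100% = high DMSO killing control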); settings: CRL1545 osteosarcoma cells, stronger effect = higher value
[5] = viability loss in pontine glioma line – cell-based, JHH-DIPG-1, MIPE4.0, CellTiter-Glo, qHTS, dose response (AID 1347062; cut-off not given, nearly all actives have AC50 up to about 27 µM); settings: JHH-DIPG-1 viability, CellTiter-Glo ATP luminescence
[6] = viability loss in pontine glioma line – cell-based, SU-DIPG-IV, MIPE4.0, CellTiter-Glo, qHTS, dose response (AID 1347063; cut-off not given, nearly all actives have AC50 up to about 30 µM;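 note: compound exposure lasted 48 hours before the viability readout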); settings: CellTiter-Glo ATP luminescence
[7] = growth inhibition of DIPG cells – cell-based, MIPE4.0 library, CellTiter-Glo luminescence, qHTS (AID 1347066; cut-off not given, nearly all actives have AC50 up to about 30 µM;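 note: cells exposed to compound for 48 hours before readout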); settings: SU-DIPG-VI viability, CellTiter-Glo ATP luminescence
[8] = GFP-Q80 aggregate reduction, neuronal-like cells, cell-based, NGF-treated PC12, GFPQ80 (AID 1614); settings: PC12 NGF-treated GFP-polyQ80 inclusion reduction;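 note: lower means fewer inclusions and 0 means no inclusions at all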
[9] = tested on: Aerobactin synthetase IucA (Klebsiella pneumoniae); assay: inhibition of K. pneumoniae IucA enzyme – biochemical, Tocris library, absorbance (AID 1345561; call rule not given here;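 note: 100% = enzyme without compound and 0% = no enzyme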); settings: purified IucA enzyme assay, absorbance (OD) read-out; stronger effect = lower value;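 tested at 8 µM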
[10] = viability loss in pontine glioma line – cell-based, SU-DIPG-XIII, MIPE4.0, CellTiter-Glo, qHTS, dose response (AID 1347061; cut-off not given, nearly all actives have AC50 up to about 37 µM;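 note: cells exposed to compound for 48 hours before readout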); settings: CellTiter-Glo ATP luminescence
F380Y = assay: BK channel mutant inhibitors and activators – cell-based, U2OS BacMam, thallium flux, beta subunits, selectivity assay, profiling panel (AID 1259406); settings: U2OS BacMam BK variants, at 30 µM;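 note: initial slope of Thallos dye fluorescence rise after thallium is added; log ratio against the mean of 0.3% DMSO vehicle wells on the same plate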
F380Y/beta1 = assay: as above; settings: U2OS BacMam BK variants, at 30 µM
F380Y/beta2Delta = assay: as above; settings: U2OS BacMam BK variants, at 30 µM
F380Y/beta4 = assay: as above; settings: U2OS BacMam BK variants, at 30 µM
[11] = target: Calcium-activated potassium channel subunit alpha-1 (Homo sapiens) + Leucine-rich repeat-containing protein 26 (Homo sapiens) (UniProt Q12791+Q2I0M4); assay: as above; settings: U2OS BacMam BK variants, F380Y/Slo1WT/gamma1, at 30 µM
Calcium-activated potassium channel subunit alpha-1 (Homo sapiens) + Leucine-rich repeat-containing protein 26 (Homo sapiens), sequence (Q2I0M4 whole entry, looked up, one chain of several): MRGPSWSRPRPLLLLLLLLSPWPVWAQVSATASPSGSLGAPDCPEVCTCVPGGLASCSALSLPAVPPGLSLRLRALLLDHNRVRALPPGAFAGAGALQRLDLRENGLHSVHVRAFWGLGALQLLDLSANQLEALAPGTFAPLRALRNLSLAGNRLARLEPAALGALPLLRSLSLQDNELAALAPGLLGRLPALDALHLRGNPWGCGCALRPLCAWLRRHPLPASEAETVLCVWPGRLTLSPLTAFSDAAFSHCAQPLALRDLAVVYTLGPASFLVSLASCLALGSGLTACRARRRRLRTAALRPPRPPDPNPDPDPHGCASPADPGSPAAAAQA

R275C = assay: as above; settings: U2OS BacMam BK variants, at 30 µM
R275C/beta1 = assay: as above; settings: U2OS BacMam BK variants, at 30 µM
R275C/beta2Delta = assay: as above; settings: U2OS BacMam BK variants, at 30 µM
R275C/beta4 = assay: as above; settings: U2OS BacMam BK variants, at 30 µM
R275C/Slo1WT/beta2 = assay: as above; settings: U2OS BacMam BK variants, at 30 µM
[12] = measured here: combination with BGB IC40, at 0.05 µM
[13] = measured here: combination with cisplatin, at 0.5 µM
[14] = measured here: combination with cisplatin, at 5 µM
[15] = measured here: BGB IC40 combination, at 0.05 µM
[16] = measured here: with BGB IC20 combination, at 0.5 µM
[17] = measured here: with cisplatin IC20 combination, at 0.5 µM

## C[C@]12CCC(=O)C=C1CC[C@H]1[C@@H]3CC[C@](O)(C(=O)CO)[C@@]3(C)C[C@H](O)[C@@]12F
[1]
  fluorescence slope change: 9.8% (inactive)

## Cc1ccc2nc(N)[nH]c(=O)c2c1Sc1ccncc1
[2]; at 0.5 µM
  inhibition: -7.14% (inactive)
[2]; [12]
  inhibition: -4.51%
[2]; [13]
  inhibition: -35.9%
[2]; [14]
  inhibition: 0.93%
[3]; at 0.5 µM
  inhibition: -22.7% (inactive)
[3]; cisplatin combo, at 5 µM
  inhibition: -4.62%
[3]; [15]
  inhibition: -25.2%
[3]; [13]
  inhibition: -45.9%
[3]; single agent, at 5 µM
  inhibition: 12.6%
[4]; at 0.5 µM
  inhibition: -26.5% (inactive)
[4]; [16]
  inhibition: -34.6%
[4]; [17]
  inhibition: -24.4%
[4]; single agent, at 0.05 µM
  inhibition: -59.1%
[4]; single agent, at 5 µM
  inhibition: -14.1%

## Cc1c(-c2ccc(O)cc2)n(Cc2ccc(OCCN3CCCCCC3)cc2)c2ccc(O)cc12
[5]
  outcome: inactive
[6]
  outcome: inactive
[7]
  outcome: inactive

## C[C@@H]1CCC[C@H](C)N1
[1]
  fluorescence slope change: 9.9% (inactive)

## CN1C[C@@H]2C[C@H]1CN2c1cc2c(cc1F)c(=O)c(C(=O)O)cn2C1CC1
[2]; at 0.5 µM
  inhibition: -32.5% (inactive)
[2]; [12]
  inhibition: -27.6%
[2]; [13]
  inhibition: -60%
[2]; [14]
  inhibition: -44.9%
[3]; at 0.5 µM
  inhibition: -27.5% (inactive)
[3]; cisplatin combo, at 5 µM
  inhibition: -18.3%
[3]; [15]
  inhibition: -12.7%
[3]; [13]
  inhibition: -81.8%
[3]; single agent, at 5 µM
  inhibition: -17.7%
[4]; at 0.5 µM
  inhibition: -62.9% (inactive)
[4]; [16]
  inhibition: -46.3%
[4]; [17]
  inhibition: -75.1%
[4]; single agent, at 0.05 µM
  inhibition: -30.1%
[4]; single agent, at 5 µM
  inhibition: -48.9%

## CNS(=O)(=O)CCc1ccc2[nH]cc(C3CCN(C)CC3)c2c1
[6]
  outcome: inactive

## O=C(O)CCC(=O)OC[C@@H](NC(=O)C(Cl)Cl)[C@H](O)c1ccc([N+](=O)[O-])cc1
[8]
  inclusion score: 2

## Cc1ccc(O)cc1
[8]
  inclusion score: 2

## Cc1cccc(Nc2cc(Cl)nc(SCC(=O)O)n2)c1C
[9]
  remaining activity: 107% (inactive)

## CCCCCCCCCCCCCCCCCCOP(=O)([O-])OC1CC[N+](C)(C)CC1
[10]
  outcome: inactive
[5]
  outcome: inactive
[7]
  outcome: inactive

## CCCC(CCC)C(=O)O
[8]
  inclusion score: 2
[10]
  outcome: inactive
[7]
  outcome: inactive
[2]; at 0.5 µM
  inhibition: -27.6% (inactive) and -16.5% (inactive)
[2]; [12]
  inhibition: -35.5% and -12.1%
[2]; [13]
  inhibition: -35% and -39.3%
[2]; [14]
  inhibition: 2.7% and -48.1%
[3]; at 0.5 µM
  inhibition: -2.59% (inactive) and -3.82% (inactive)
[3]; cisplatin combo, at 5 µM
  inhibition: -12% and -15.7%
[3]; [15]
  inhibition: -2.36% and -1.73%
[3]; [13]
  inhibition: 10.5% and -4.92%
[3]; single agent, at 5 µM
  inhibition: -25.2% and -0.151%
[4]; at 0.5 µM
  inhibition: -19.7% (inactive) and -18.9% (inactive)
[4]; [16]
  inhibition: -18.4% and -23.1%
[4]; [17]
  inhibition: -23.1% and -18.8%
[4]; single agent, at 0.05 µM
  inhibition: -52.6% and 9%
[4]; single agent, at 5 µM
  inhibition: 8.56% and -31.8%
F380Y
  log fold change Tl+ flux: -0.0169 (inactive)
F380Y/beta1
  log fold change Tl+ flux: -0.0195 (inactive)
F380Y/beta2Delta
  log fold change Tl+ flux: 0.0329 (inactive)
F380Y/beta4
  log fold change Tl+ flux: 0.0134 (inactive)
[11]
  log fold change Tl+ flux: -0.023 (inactive)
R275C
  log fold change Tl+ flux: 0.0376 (inactive)
R275C/beta1
  log fold change Tl+ flux: -0.0394 (inactive)
R275C/beta2Delta
  log fold change Tl+ flux: 0.0234 (inactive)
R275C/beta4
  log fold change Tl+ flux: 0.0354 (inactive)
R275C/Slo1WT/beta2
  log fold change Tl+ flux: -0.0422 (inactive)

## COC(=O)C1=C(C)NC(C)=C(C(=O)OC)C1c1ccccc1[N+](=O)[O-]
[9]
  remaining activity: 121% (inactive)

## CN1C(=O)CC[C@H]1c1cccnc1
[1]
  fluorescence slope change: 94.5% (active)
[8]
  inclusion score: 2
F380Y
  log fold change Tl+ flux: -0.00809 (inactive)
F380Y/beta2Delta
  log fold change Tl+ flux: 0.00811 (inactive)
[11]
  log fold change Tl+ flux: 0.0267 (inactive)
R275C
  log fold change Tl+ flux: -0.00497 (inactive)
R275C/beta1
  log fold change Tl+ flux: -0.0358 (inactive)
R275C/beta2Delta
  log fold change Tl+ flux: -0.0502 (inactive)

## COC(=O)C1=C(C)NC(C)=C(C(=O)OCCN(C)Cc2ccccc2)C1c1cccc([N+](=O)[O-])c1 (configuration not stated)
[1]
  fluorescence slope change: 15.7% (inactive)
F380Y
  log fold change Tl+ flux: -0.089 (inactive)
F380Y/beta1
  log fold change Tl+ flux: -0.0357 (inactive)
F380Y/beta2Delta
  log fold change Tl+ flux: -0.158 (active)
F380Y/beta4
  log fold change Tl+ flux: -0.137 (active)
[11]
  log fold change Tl+ flux: -0.059 (inactive)
R275C
  log fold change Tl+ flux: -0.031 (inactive)
R275C/beta1
  log fold change Tl+ flux: -0.044 (inactive)
R275C/beta2Delta
  log fold change Tl+ flux: 0.0144 (inactive)
R275C/beta4
  log fold change Tl+ flux: 0.196 (active)
R275C/Slo1WT/beta2
  log fold change Tl+ flux: 0.00258 (inactive)
